The GenesisPotency data set
The campaign covered roughly 65,000 compounds. About 45 (0.07%) were called active. The call rests on the fitted dose curve. This excerpt belongs to a sample that is enriched for actives.

test system: T1, ; test: Schistosoma Mansoni Peroxiredoxins (Prx2)
T1 sequence (whole entry): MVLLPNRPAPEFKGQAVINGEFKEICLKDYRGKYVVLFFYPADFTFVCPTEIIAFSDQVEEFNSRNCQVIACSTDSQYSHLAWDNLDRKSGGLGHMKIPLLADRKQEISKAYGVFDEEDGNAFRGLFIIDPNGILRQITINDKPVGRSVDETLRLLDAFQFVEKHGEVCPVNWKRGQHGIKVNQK

| SMILES | outcome |
| --- | --- |
| COc1ccc(S(=O)(=O)N(Cc2cc3ccc(OC)cc3[nH]c2=O)CC2COCCO2)cc1 (stereo not given) | active |
| Cc1cc(C)c2cc(CN(CC3CCCO3)S(=O)(=O)c3ccc4c(c3)OCCO4)c(=O)[nH]c2c1 (stereo not given) | active |
| COC(=O)Cc1c(C)c2ccc(OC(=O)c3ccco3)cc2oc1=O | active |
| CC(=O)Oc1cc(OC(C)=O)c2c(C)cc(=O)oc2c1 | active |
| O=C(/N=C1\NC(=O)C(F)(C(F)(F)F)S1)NC1CCCCC1 (stereo not given) | active |
| c1ccc(Cc2nn3c(C4COc5ccccc5O4)nnc3s2)cc1 (stereo not given) | inactive |
| O=C1c2ccccc2C(=O)N1CCCCn1c(=O)oc2ccccc21 | inactive |
| CN(C)c1oc(-c2ccccc2Cl)nc1C#N | active |
| CCC(=O)Oc1ccc2c(C)c(Cl)c(=O)oc2c1 | active |
| CCc1nc(OCCN(CC)CC)c2oc3ccccc3c2n1.Cl | inactive |
